Measurements: PubChem BioAssay (EPA / NIEHS)
Values joined by “and” are separate entries in the source; they are usually repeats but may differ in a detail not shown here. Equal entries are not always repeated. Active and inactive are the calls of the source. The calls were made as follows: active = hit-call score of the fitted dose curve at least 0.9, where 1 is the maximum; inactive = score below 0.9.

Legend:
[1] = read-out: Vascular cell adhesion molecule 1 (VCAM1), VCAM1 (gene 7412); assay: BSK_4H_VCAM1: BioMAP Diversity Plus: 4H Assay for Vascular cell adhesion molecule 1 (VCAM1) Biomarker Activity (AID 2283033); conditions: primary human endothelial cells (HUVEC); actives raise or lower the signal
Procedure, shortened: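 HUVEC, 24 h post-dose; VCAM-1 by ELISA. Bidirectional curve fit vs DMSO baseline. Parallel SRB total-protein stain (0.1% SRB after 10% TCA fixation, 560 nm) for cytotoxicity.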

[2] = read-out: Interferon-gamma inducible Protein 10 (IP10), CXCL10 (gene 3627); assay: BSK_BE3C_IP10: BioMAP Diversity Plus: BE3C Assay for Interferon-gamma inducible Protein 10 (IP10) Biomarker Activity (AID 2283034); conditions: primary human bronchial epithelial cells; actives raise or lower the signal
Procedure, shortened: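 ELISA readout of IP-10 in BE3C system: primary human bronchial epithelial cells, 24 h post-dosing; bidirectional curve fit vs DMSO baseline.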

[3] = read-out: Monokine induced gamma interferon (MIG), CXCL9 (gene 4283); assay: BSK_BE3C_MIG: BioMAP Diversity Plus: BE3C Assay for Monokine induced gamma interferon (MIG) Biomarker Activity (AID 2283035); conditions: primary human bronchial epithelial cells; actives raise or lower the signal
Procedure, shortened: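 Dose cells (human primary bronchial epithelial), incubate 24 h, quantify MIG by ELISA, then fit concentration–response in both directions relative to DMSO control.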

[4] = read-out: Transforming growth factor beta 1 (TGFb1), TGFB1 (gene 7040); assay: BSK_BE3C_TGFb1: BioMAP Diversity Plus: BE3C Assay for Transforming growth factor beta 1 (TGFb1) Biomarker Activity (AID 2283036); conditions: primary human bronchial epithelial cells; actives raise or lower the signal
Procedure, shortened: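 Read-out: ELISA for TGF-b1 in primary human bronchial epithelial cultures, 24 h post-dose. Bidirectional curve fitting vs DMSO control; gain or loss of signal both scored.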

[5] = read-out: Plasminogen activator inhibitor-1 (PAI1), SERPINE1 (gene 5054); assay: BSK_BE3C_PAI1: BioMAP Diversity Plus: BE3C Assay for Plasminogen activator inhibitor-1 (PAI1) Biomarker Activity (AID 2283037); conditions: primary human bronchial epithelial cells; actives raise or lower the signal
Procedure, shortened: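 ELISA read-out of PAI-1 from human bronchial epithelial primary cells, 24 h post-dosing; bidirectional curve fit vs DMSO baseline, gain or loss of signal scored.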

[6] = read-out: urokinase plasminogen activator (uPA), PLAU (gene 5328); assay: BSK_BE3C_uPA: BioMAP Diversity Plus: BE3C Assay for urokinase plasminogen activator (uPA) Biomarker Activity (AID 2283038); conditions: primary human bronchial epithelial cells; actives raise or lower the signal
Procedure, shortened: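 Measured by ELISA: uPA from human primary bronchial epithelial cells 24 h after chemical treatment. Values derive from bidirectional curve fitting with DMSO serving as negative control. Total protein by SRB staining in parallel wells flagged overt cytotoxicity.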

[7] = read-out: Urokinase-type plasminogen activator receptor (uPAR), PLAUR (gene 5329); assay: BSK_BE3C_uPAR: BioMAP Diversity Plus: BE3C Assay for Urokinase-type plasminogen activator receptor (uPAR) Biomarker Activity (AID 2283039); conditions: primary human bronchial epithelial cells; actives raise or lower the signal
Procedure, shortened: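 ELISA readout of uPAR on human lung primary bronchial epithelial cells, 24 h post-dosing. Bidirectional curve fit relative to DMSO vehicle baseline; gain or loss of signal both scored.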

[8] = read-out: Interleukin-6 (IL6), IL6 (gene 3569); assay: BSK_CASM3C_IL6: BioMAP Diversity Plus: CASM3C Assay for Interleukin-6 (IL6) Biomarker Activity for (AID 2283040); conditions: primary human coronary artery smooth muscle cells; actives raise or lower the signal
[9] = read-out: Interleukin-8 (IL8), CXCL8 (gene 3576); assay: BSK_CASM3C_IL8: BioMAP Diversity Plus: CASM3C Assay for Interleukin-8 (IL8) Biomarker Activity (AID 2283042); conditions: primary human coronary artery smooth muscle cells; actives raise or lower the signal;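 also: IL-8 protein level quantified by ELISA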
[10] = read-out: Tissue plasminogen activator (tPA), PLAT (gene 5327); assay: BSK_BE3C_tPA: BioMAP Diversity Plus: BE3C Assay for Tissue plasminogen activator (tPA) Biomarker Activity (AID 2283041); conditions: primary human bronchial epithelial cells; actives raise or lower the signal
Procedure, shortened: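 ELISA read-out of tPA on human primary bronchial epithelial cells, 24 h post-dosing; bidirectional fit vs DMSO negative control/baseline.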

Measured: AC50

O=c1[nH]cnc2c1ncn2[C@H]1CC[C@@H](CO)O1
not listed: [10]
inactive: all other assays above

CCN(CC)C(=S)SSC(=S)N(CC)CC
active: [1] 32.4 µM | [2] 25.5 µM | [3] 32.3 µM | [4] 17.9 µM | [5] 27.9 µM | [6] 18.7 µM | [7] 22.6 µM | [9] 20 µM
inactive: [8]

OC[C@H]1O[C@@H]2O[C@H]3[C@H](O)[C@@H](O)[C@@H](O[C@H]4[C@H](O)[C@@H](O)[C@@H](O[C@H]5[C@H](O)[C@@H](O)[C@@H](O[C@H]6[C@H](O)[C@@H](O)[C@@H](O[C@H]7[C@H](O)[C@@H](O)[C@@H](O[C@H]1[C@H](O)[C@H]2O)O[C@@H]7CO)O[C@@H]6CO)O[C@@H]5CO)O[C@@H]4CO)O[C@@H]3CO
not listed: [10]
inactive: all other assays above

FC(F)C(F)(F)COCC1CO1 (stereo not given)
not listed: [4]
inactive: all other assays above

CC(=O)c1ccccc1
not listed: [10]
inactive: all other assays above

FC(F)=C(F)C(F)(F)C(F)(F)C(F)(F)C(F)(F)C(F)(F)C(F)(F)F
not listed: [4] | [10]
inactive: all other assays above

OC(O)(C(F)C(O)(O)C(F)(F)F)C(F)(F)F
active: [10] 24.6 µM and 20.5 µM
not listed: [4]
inactive: all other assays above

NC(=O)N1c2ccccc2C=Cc2ccccc21
not listed: [2]
inactive: all other assays above

C=CN1CCCC1=O
not listed: [10]
inactive: all other assays above

CCCCCCCCCCCCCCO
active: [1] 34.2 µM
not listed: [10]
inactive: all other assays above

CCCCCOC(C)=O
not listed: [10]
inactive: all other assays above

FC(F)(F)C(F)(F)C(F)(F)C(F)(F)C(F)(F)C(F)(F)I
not listed: [4]
inactive: all other assays above

CCOc1ccc2[nH]cc(C(=O)NCc3ccccc3)c(=O)c2n1
not listed: [10]
inactive: all other assays above

CCCOc1ccc(S(=O)(=O)N2CCN(CC)CC2)cc1-c1nc2c(CC)n(Cc3ccccn3)nc2c(=O)[nH]1
not listed: [10]
inactive: all other assays above

C[C@@H](Oc1ccc(CNC(=O)c2cccnc2Oc2ccc3c(c2)OCO3)c(F)c1)C(=O)O
not listed: [10]
inactive: all other assays above

FC(F)(F)COC(OCC(F)(F)F)OCC(F)(F)F
not listed: [4] | [10]
inactive: all other assays above

c1ccc2ncccc2c1
not listed: [10]
inactive: all other assays above

C=CCc1cc(S(=O)(=O)c2ccc(O)c(CC=C)c2)ccc1O
inactive: [8]
active: [1] 32.3 µM | [2] 13.4 µM | [3] 29.8 µM | [4] 10.5 µM | [5] 10.8 µM | [6] 23.5 µM | [7] 15.4 µM | [9] 17.6 µM

OCCNCCO
not listed: [10]
inactive: all other assays above

NCC(F)(F)C(F)(F)C(F)(F)C(F)(F)F
not listed: [4] | [10]
inactive: all other assays above

S=P(N1CC1)(N1CC1)N1CC1
not listed: [10]
inactive: all other assays above

Cc1ncc([C@@H](CCCCCCc2ccc3c(n2)NCCC3)CC(=O)O)cn1
not listed: [10]
inactive: all other assays above
